# Source: PubChem BioAssay (National Center for Advancing Translational Sciences (NCATS))
# MCF10A rereplic = induces DNA re-replication in MCF 10a normal breast cells; 2.9% of 350,000 active; MCF 10A DNA re-replication, Hoechst nuclear intensity, 48 h; Potency, µM (top dose mostly 46.1 µM), without a hit: at the highest dose activity, positive = re-replication, actives largely listed as activators; further: potency means the concentration at half of the fitted maximal effect; % of control where 0% means no effect; nearly all actives have a fitted effect of over 50% in size
# Gal4-VP16 FLuc = Gal4-VP16 reporter inhibition counter-screen. Drosophila S2 Gal4-VP16 UAS-luciferase, luminescence, 20 h. Potency, µM (series often up to 53.6 µM), without a hit: at the top dose activity, negative = inhibition, hits mostly inhibitors. 3.5% of 310,000 active. AID 2546;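 further: Gal4-VP16 expression switched on by copper sulfate through the metallothionein promoter; potency means the concentration at half of the fitted maximal effect; on the % scale 0 is the no-effect control and ±100 the full control effect; nearly all actives have a fitted effect of over 50% in size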
# Giardia kill = Giardia lamblia killing; 0.15% of 340,000 active; activity change, % at 7.66 µM, hits read low; AID 540267; Giardia lamblia trophozoite viability; in the data active means activity change below about -80%; inconclusive means between about -30% and that limit;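 further: parasites exposed to compound for two days anaerobically before the ATP read; on the % scale 0 is the no-effect control and ±100 the full control effect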
#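 Compounds were tested on trophozoites seeded at 100 cells/well and held 48 hrs at 37 deg C anaerobically. An ATP-based luminescent kit measured the remaining live cells.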
# Chronic BCR inh = inhibitors of chronic active B-cell receptor signaling | AID 493014 | 0.05% of 340,000 active | Potency, µM (top dose mostly 46.1 µM), without a hit: top-dose activity change, negative = inhibition, hits mostly inhibitors | ABC-DLBCL IkBa-CBG/CBR reporter, luminescence ratio, 4 h; active means well fitted inhibition curve with a large enough effect in the signal ratio, with a control signal flat, not every such curve was filed as active; inconclusive means small, poorly fitted or top-dose-only effect, or effect the other way, or a change in a side signal; the % refers to the signal ratio;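 further: potency means the concentration at half of the fitted maximal effect; plate controls were basal doxycycline-induced cells for no effect and cells given 10 µM MG132 for full effect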
#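 Cell line TMD8 (human ABC DLBCL), stably expressing tet-inducible CBG68-IkBa fusion and CBR; IMDM/0.5% FBS; cpd up to 46 uM; dox induction, 4 h, 37C/5% CO2; dual luminescence; green/red ratio; MG132 control.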
# SW480 rerep = DNA re-replication induction in SW480 cells; SW480 DNA re-replication, Hoechst DNA content imaging, 48 h; 1.8% of 340,000 active; AID 624297; Potency, µM (highest dose often 46.1 µM), for inactives: at the top dose re-replication activation, usual class: activators; further: potency means the concentration at half of the fitted maximal effect; % of control where 0% means no effect; nearly all actives have a fitted effect of over 55% in size
#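 Image-based read-out: total Hoechst fluorescence of nuclei (405 nm excitation, 500-530 nm emission), with hits raising the fraction of high-intensity nuclei. SW480 colon cells incubated 48 hr with compounds at 37 C.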
# RORgamma inh = ROR gamma (mouse) transcription inhibition | Potency, µM (highest dose often 53.6 µM), without a hit: at the top dose activity change, negative = inhibition, usual class: inhibitors | 5.4% of 310,000 active | P51450 | Drosophila S2 Gal4-RORgamma UAS-luciferase reporter, 20 h; further: potency means the concentration at half of the fitted maximal effect; on the % scale 0 is the no-effect control and ±100 the full control effect; nearly all actives have a fitted effect of over 60% in size
# Target sequence (P51450 whole entry, looked up, the tested form may be a part): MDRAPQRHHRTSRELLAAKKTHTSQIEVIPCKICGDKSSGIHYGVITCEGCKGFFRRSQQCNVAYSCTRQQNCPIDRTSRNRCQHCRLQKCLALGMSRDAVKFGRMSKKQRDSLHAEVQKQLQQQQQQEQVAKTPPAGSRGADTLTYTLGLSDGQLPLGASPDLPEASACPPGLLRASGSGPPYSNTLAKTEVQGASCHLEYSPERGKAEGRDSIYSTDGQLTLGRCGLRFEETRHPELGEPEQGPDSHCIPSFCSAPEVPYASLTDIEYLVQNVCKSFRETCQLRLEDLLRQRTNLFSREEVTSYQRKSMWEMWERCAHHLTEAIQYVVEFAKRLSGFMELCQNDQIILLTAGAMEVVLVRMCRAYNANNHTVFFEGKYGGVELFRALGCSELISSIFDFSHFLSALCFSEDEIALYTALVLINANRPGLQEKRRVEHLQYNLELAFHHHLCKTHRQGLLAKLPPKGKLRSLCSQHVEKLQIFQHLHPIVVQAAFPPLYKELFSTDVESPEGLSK
#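 ROR gamma transcriptional activity was tracked as Gal4-UAS luciferase output in stably transfected Drosophila Schneider cells, with compound added 1 hr before 700 uM copper sulfate induction and a 20 hr ambient-temperature incubation.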
# Active calls of the source: *; ? = inconclusive; · = not tested or not shown; [ ] = remark or other dose. This is a sample that favours compounds with a hit; in the whole collection about 8.3% have one here. Unless noted, the call rests on the fitted dose curve; in most records, active means well fitted curve in the direction sought with a large enough effect; inconclusive means small, poorly fitted or top-dose-only effect, or another doubt; inactive means no such curve, though single readings can be large; an effect the other way counts as inactive or inconclusive.
SMILES,MCF10A rereplic,Gal4-VP16 FLuc,Giardia kill,Chronic BCR inh,SW480 rerep,RORgamma inh
COc1ccc(CCCc2n[nH]c(=S)o2)cc1C,-1.6%,-2.2%[10 µM],18.3,2.7%,2.7%,10µM*
CCOc1ccc(C(C)=O)cc1N1C(=O)C2C3C=CC(O3)C2C1=O (configuration not stated),?,6.31µM*,-7.0,?,?,6.31µM*
CC(=N\NC(=O)c1ccc([N+](=O)[O-])cc1)/C(=N/O)C(=O)Nc1ccccc1,-4.8%,6.31µM*,3.1,6.2%,?,3.98µM*
O=C(Nc1ccc(-c2nc3cc(Cl)ccc3c(=O)o2)cc1)c1ccco1,-0.3%,6.3%,7.4,?,-6.4%,1.3%
CSc1nc(SCC(=O)NC(c2ccccc2)c2ccccc2)c2c3c(sc2n1)CN(C)CC3,5.17µM*,?,19.8,5.5%,5.8µM*,-35.4%
Cc1ccc(NC(=O)c2cc(S(=O)(=O)NCCc3ccccc3)ccc2F)cc1Cl,16.7%,?,-0.6,?,8.8%,?
FC(F)(F)c1cc(Nc2ccccc2)nc(-c2ccccn2)n1,?,4.47µM*,-18.2,-0.7%,-24.2%,2µM*
CC1=NN(C(=O)c2csc(C)c2C)C(O)(C(F)(F)F)C1 (configuration not stated),1.5%,4.47µM*,-10.7,?,-4.1%,5.62µM*
O=c1cc(-c2c(F)c(F)c(F)c(F)c2F)oc2ccccc12,13.8%,?,-19.7,?,1.9%,7.94µM*
CN1OC[C@@H]2CN(Cc3cc(Cl)cc(Cl)c3)[C@H](c3cccc(-c4ccccc4)c3)C[C@@H]21,-24.8%,·,-1.0,·,5.7%,·
CCn1c2ccccc2c2nnc(SCc3ccc(C(=O)OC)o3)nc21,-0.2%,12.6µM*,2.5,-15.7%,-6.5%,?
COc1ccccc1NS(=O)(=O)c1cc(-c2cnc(C3CC3)o2)ccc1C,?,2.3%,4.7,?,?,-6.7%
COC(=O)/C=c1/s/c(=C(/C#N)C(=O)N2CCOCC2)n(-c2ccccc2)c1=O,?,14.4%,-12.3,0.5%,-5.5%[9.22 µM],-15.7%
CN1CCN(c2ccccc2NS(=O)(=O)c2ccc3c(c2)CCN3C(=O)C2CCC2)CC1,17.8%,·,-3.1,·,0.0%,·
CC(C)NC(=O)C12CC3CC(C1)CC(C(=O)NC(C)C)(C3)C2,2.8%,-6.0%,-2.4,-1.2%,3.2%,-12.1%
O=C(Nc1ccc(Cl)cc1)Nc1nnc(SCc2ccc(Cl)cc2)s1,6.7%,-0.9%,-9.5,?,2.1%,22.9%
Cc1cc(C)c(OCCOCCN2CCN(C)CC2)c(Cl)c1,5.8µM*,-6.8%,8.5,2.6%,-33.8%,12.9%
CC(C)(C)OC(=O)NCCCC[C@H](NC(=O)c1nc[nH]c1C(=O)NC1CCN(C(=O)OC(C)(C)C)CC1)C(=O)OC(C)(C)C,20.3%,?,0.4,?,5.5%,11.2µM*
COc1cc(C(=S)N2CCOCC2)ccc1OC(=O)c1ccc([N+](=O)[O-])cc1[N+](=O)[O-],13.7%,12.6µM*,-9.6,-13.0%,-2.1%,?
Nc1ccccc1NC1CCCCC1,2.9%,1.9%,8.6,?,0.9%,?
CCOC(=O)C1=CC[C@H]2c3c(c4ccccc4n3C)C[C@H]1N2C,24.9%,·,-7.3,?,1.7%,·
Brc1ccc(-c2csc(-c3c[nH]c4ccccc34)n2)cc1,?,0.7%,2.6,?,1.7%,22.1%
CCOc1ccc(NS(=O)(=O)c2ccc3[nH]cc(C(=O)NCCc4ccccc4)c(=O)c3c2)cc1,·,·,·,-0.2%,·,·
O=C(c1ccc([N+](=O)[O-])o1)N1CCN(c2nc3ccc(F)cc3s2)CC1,?,·,-88.8*,-19.0%,?,·
CC(CN1CCCCC1)OC(=O)c1ccc2c(c1)OCO2 (configuration not stated),-4.4%,-2.1%,0.1,3.1%,-10.0%,-28.9%
SMILES,MCF10A rereplic,Gal4-VP16 FLuc,Giardia kill,Chronic BCR inh,SW480 rerep,RORgamma inh
CCc1cccc2sc(N(CCCN3CCOCC3)C(=O)CS(=O)(=O)c3ccccc3)nc12,1.9%,·,8.8,-0.2%,0.2%,·
Cc1c2c(nc3ccccc13)CCC(C)C2 (configuration not stated),-25.2%,-22.9%,-2.1,-1.2%,-63.3%,11.2µM*
C/C(=N/OCC(=O)Nc1ccccc1)c1cccs1,-1.2%,18.2%,-8.6,?,-5.4%,?
CCCc1nc2ccccc2n1CCc1ccccc1,15.1%,-28.9%,-0.8,1.2%,1.0%,7.08µM*
CCC(NC(=S)NCc1ccccc1)C(=O)O (configuration not stated),?,9.8%,-22.0,3.5%,-9.1%,-13.9%
O=C(N/N=C/C=C/c1ccc([N+](=O)[O-])cc1)c1cccs1,-0.4%,?,-16.0,?,-1.4%,3.98µM*
CN(C)c1ccc(/C=C/c2nc3ccccc3s2)cc1,?,3.98µM*,?,?,9.2µM*,0.316µM*
Cc1ccc(S(=O)(=O)N(Cc2cccc(C)c2)C(=O)N2CCN(C)CC2)cc1,0.7%,·,-1.9,0.1%,-1.1%,·
Cc1c(C(=S)Nc2ccccc2)cnn1-c1ccccc1,-0.7%,-5.2%,8.1,?,-9.4%,?
CC1CCCCN1CC(=O)Nc1cc(S(=O)(=O)N2CCOCC2)ccc1N1CCCC1 (configuration not stated),-3.5%,0.7%,6.6,?,-4.3%,25.2%
CC1CCc2sc(C(=O)NN)cc2C1 (configuration not stated),5.6%,-8.7%,-14.1,?,-1.5%,25.7%
CC(=O)N1N=C(c2ccccc2)OC1c1ccc([N+](=O)[O-])s1 (configuration not stated),?,?,-27.2,18.7%,0.6%,12.6µM*
COc1cccc2sc(N3CCN(C(=O)c4ccc([N+](=O)[O-])o4)CC3)nc12,23.1µM*,·,-86.9*,?,?,·
N#Cc1ccc(-c2ccco2)nc1SCC(=O)c1ccc(Cl)cc1,7.94µM*,-11.3%,0.1,?,8.0%,21.2%
COc1ccc2c(c1)C(C)=CC(C)(C)N2S(=O)(=O)c1ccc(C)cc1,?,1.5%,23.6,?,13µM*,-38.7%
O=C1CS/C(=N/N=C\c2ccn[nH]2)N1,1.7%,?,8.6,1.6%,1.5%,10µM*
Cc1ccc(Nc2nc3ccccc3s2)cc1,3.0%,?,3.3,?,-1.6%,?
O=C(O)C(c1ccccc1)N1CCCCC1 (configuration not stated),-11.1%,1.2%,8.3,0.7%,-3.4%,11.3%
Cc1ncc([N+](=O)[O-])n1CCOC(=O)NC(Nc1ccc(F)cc1)C(Cl)(Cl)Cl (configuration not stated),7.9%,1.3%,?,0.0%,-10.0%,-0.5%
COc1ccc(-c2c[n+]3c(n2-c2ccccc2)CCCCC3)cc1,-2.3%,?,-16.7,3.3%,-5.9%,?
